PubChem BioAssay (Tox21)
Where “and” joins values, the source holds several entries; their conditions need not be identical. Identical values can stand only once. Records with an inconclusive call do not appear. Entries that show only a call come without a potency. Where a structure was tested more than once in an assay, its records may differ in their call. Calls of active or inactive are those of the source. Unless noted, calls follow the shape of the dose curve; as a rule, active = well fitted curve in the direction sought with a large enough effect in the repeat runs; inconclusive = weak or mixed curves; inactive = no such curve, though single readings can be large; an effect the other way counts as inactive or inconclusive.

test: qHTS assay to identify small molecule agonists of H2AX - cell viability counter screen (AID 1224847; calls by dose curve;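 also: wild-type CHO-K1 cells; top concentration of the series differs between compounds; nearly all actives have a fitted effect of over 30% in size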); conditions: CHO-K1 viability, CellTiter-Glo luminescence, 3 h; series mostly up to 154 µM
How it was run: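 Counter-screen for viability: CellTiter-Glo ATP luminescence read after 3 h compound treatment (15-point titration, 0.76% DMSO final) of CHO-K1 cells at 37C, with 30 min room-temperature reagent incubation.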

SMILES | Potency
Cc1ncc(CO)c(CO)c1O | inactive
O=C(NCC1CCCCN1)c1cc(OCC(F)(F)F)ccc1OCC(F)(F)F (configuration not stated) | inactive
O=c1n(CCCN2CCN(c3cccc(Cl)c3)CC2)nc2ccccn12 | inactive
N[C@@H](Cc1cc(I)c(Oc2ccc(O)c(I)c2)c(I)c1)C(=O)O | inactive
CC(C)(C)NC[C@H](O)COc1nsnc1N1CCOCC1 | inactive
O=C(O)C1=NN(c2ccc(S(=O)(=O)O)cc2)C(=O)C1 | inactive
CCn1cc(C(=O)O)c(=O)c2cc3c(cc21)OCO3 | inactive
COc1ccc(N)c(OC)c1 | inactive
C=C(CC(=O)O)C(=O)O | inactive
NC(=O)c1ncn([C@@H]2O[C@H](CO)[C@@H](O)[C@H]2O)n1 | inactive

test: qHTS assay to identify small molecule antagonists of the estrogen related receptor (ERR) signaling pathway from Tox21 library (AID 1224848); conditions: ERR reporter cell line, luciferase antagonist mode, 18 h; series mostly up to 92.4 µM; also: nearly all actives have a fitted effect of over 50% in size; also: potency is read from the fitted curve at half-maximal effect
How it was run: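 Tox21 10K compounds in DMSO tested for ERR pathway antagonism in NTP's ERR cell line; 18 h, 37 C exposure; ONE-Glo luminescence.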

SMILES | Potency
Nc1nc(N)c2nc(-c3ccccc3)c(N)nc2n1 | 24.6 µM (active) and 21.7 µM (active)
c1cnc2c(c1)ccc1cccnc12 | 1.23 µM (active) and 1.09 µM (active) and 1.54 µM (active)
O=C(c1ccccc1)c1ccc(O)c(O)c1O | inactive
CC(CN1c2ccccc2Sc2ccccc21)N(C)C (configuration not stated) | 61.8 µM (active) and 68.6 µM (active) and inactive

test: qHTS assay to identify small molecule agonists of the estrogen related receptor (ERR) signaling pathway from Tox21 library (AID 1224849; calls by dose curve; also: nearly all actives have a fitted effect of over 15% in size); conditions: ERR reporter cell line, ONE-Glo luciferase, 18 h; at 42.5 µM (top of the series)
How it was run: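 Reporter cells (ERR, NTP source) treated with Tox21 10K compounds 18 h, 37 C. Readout: ONE-Glo luminescence, 30 min RT.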

SMILES | activity change, positive = activation
Nc1nc(N)c2nc(-c3ccccc3)c(N)nc2n1 | -33.8% (inactive)
O=c1n(CCCN2CCN(c3cccc(Cl)c3)CC2)nc2ccccn12 | -14.9% (inactive)
CC(CN1c2ccccc2Sc2ccccc21)N(C)C (configuration not stated) | -5.06% (inactive)

same assay, conditions: ERR reporter cell line, ONE-Glo luciferase, 18 h; at 92.4 µM (top of the series)

SMILES | activity change, positive = activation
Nc1nc(N)c2nc(-c3ccccc3)c(N)nc2n1 | -44.9% (inactive) and -45.9% (inactive)
O=c1n(CCCN2CCN(c3cccc(Cl)c3)CC2)nc2ccccn12 | -28.6% (inactive)
c1cnc2c(c1)ccc1cccnc12 | -72.1% (inactive) and -45.5% (inactive) and -63.4% (inactive)
O=C(c1ccccc1)c1ccc(O)c(O)c1O | -7.85% (inactive) and -0.637% (inactive)
CC(CN1c2ccccc2Sc2ccccc21)N(C)C (configuration not stated) | -81.8% (inactive) and -69.4% (inactive)

test: qHTS RealTime-Glo MT Cell Viability Assay in HepG2 cells - 24 hour (AID 1224867); conditions: RealTime-Glo luminescence; series mostly up to 76.8 µM; also: nearly all actives have a fitted effect of over 50% in size
How it was run: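 Real-time, nonlytic viability: 600 HepG2 cells/well mixed with NanoLuc enzyme plus prosubstrate; 5 h settle, compound (DMSO) added by pintool; luminescence monitored over 40 h at 37 C.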

SMILES | Potency
Cc1ccc(C)c(S(=O)(=O)O)c1 | inactive
C=C(C)CC(C)(C)C | inactive
CN1Cc2c(N)cccc2C(c2ccccc2)C1 (configuration not stated) | inactive
CCOC(=O)CC(=O)OCC | inactive
O=c1c(O)c(-c2ccc(O)c(O)c2)oc2cc(O)cc(O)c12 | inactive
Nc1cccc(N)n1 | inactive
Nc1nc(N)c2nc(-c3ccccc3)c(N)nc2n1 | inactive
OCC(O)CS (configuration not stated) | inactive
CC(=O)c1nccs1 | inactive
Cc1ncc(CO)c(CO)c1O | inactive
C[Si](C)(C)N[Si](C)(C)C | inactive
CC/C=C(\C(=O)N[C@@H]1C(=O)N2C(C(=O)OCOC(=O)C(C)(C)C)=C(COC(N)=O)CS[C@H]12)c1csc(N)n1 | inactive
CCOC(=O)c1ccc(O)cc1 | inactive
Cc1nnc(NS(=O)(=O)c2ccc(N)cc2)s1 | inactive
O=C(NCC1CCCCN1)c1cc(OCC(F)(F)F)ccc1OCC(F)(F)F (configuration not stated) | inactive
CC/C(C)=N/O | inactive
CC(=O)OC/C=C(\C)CCC=C(C)C | inactive
O=c1n(CCCN2CCN(c3cccc(Cl)c3)CC2)nc2ccccn12 | inactive
Clc1cccc(Cl)c1NC1=NCCN1 | inactive

SMILES | Potency
N[C@@H](Cc1cc(I)c(Oc2ccc(O)c(I)c2)c(I)c1)C(=O)O | inactive
OC1CCCCC1 | inactive
CCCCCCCCC(=O)O | inactive
CC(O)CNCC(C)O (configuration not stated) | inactive
c1cnc2c(c1)ccc1cccnc12 | inactive
CC(C)(C)NC[C@H](O)COc1nsnc1N1CCOCC1 | inactive
CC(C)=CCC/C(C)=C/C=O | inactive
CCN(CC)CCNC(=O)c1ccc(N)cc1 | inactive
O=C(O)C1=NN(c2ccc(S(=O)(=O)O)cc2)C(=O)C1 | inactive
CCn1cc(C(=O)O)c(=O)c2cc3c(cc21)OCO3 | inactive
COc1ccc(N)c(OC)c1 | inactive
CCCCC(=O)O | inactive
O=C(c1ccccc1)c1ccc(O)c(O)c1O | inactive
O=C1C(N(CO)C(=O)NCO)N(CO)C(=O)N1CO (configuration not stated) | inactive
Cc1ccccc1C=O | inactive
C=C(CC(=O)O)C(=O)O | inactive
CC[N+](CC)(CC(=O)Nc1c(C)cccc1C)Cc1ccccc1 | inactive
NC(=O)c1ncn([C@@H]2O[C@H](CO)[C@@H](O)[C@H]2O)n1 | inactive

test: qHTS RealTime-Glo MT Cell Viability Assay in HEK293 cells - 32 hour (AID 1224868); conditions: RealTime-Glo luminescence; series mostly up to 76.8 µM; also: nearly all actives have a fitted effect of over 50% in size; also: potency is read from the fitted curve at half-maximal effect
How it was run: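 Cells + reagent dispensed (600 cells/well, HEK293) → 5 h at 37 C/5% CO2 → 23 nL compound in DMSO pinned → 40 h at 37 C → luminescence read at 0, 8, 16, 24, 32, 40 h.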

SMILES | Potency
Cc1ccc(C)c(S(=O)(=O)O)c1 | inactive
C=C(C)CC(C)(C)C | inactive
CN1Cc2c(N)cccc2C(c2ccccc2)C1 (configuration not stated) | inactive
CCOC(=O)CC(=O)OCC | inactive
O=c1c(O)c(-c2ccc(O)c(O)c2)oc2cc(O)cc(O)c12 | inactive
Nc1cccc(N)n1 | inactive
Nc1nc(N)c2nc(-c3ccccc3)c(N)nc2n1 | inactive
OCC(O)CS (configuration not stated) | inactive
CC(=O)c1nccs1 | inactive
Cc1ncc(CO)c(CO)c1O | inactive
C[Si](C)(C)N[Si](C)(C)C | inactive
CC/C=C(\C(=O)N[C@@H]1C(=O)N2C(C(=O)OCOC(=O)C(C)(C)C)=C(COC(N)=O)CS[C@H]12)c1csc(N)n1 | inactive
CCOC(=O)c1ccc(O)cc1 | inactive
Cc1nnc(NS(=O)(=O)c2ccc(N)cc2)s1 | inactive
O=C(NCC1CCCCN1)c1cc(OCC(F)(F)F)ccc1OCC(F)(F)F (configuration not stated) | inactive
CC/C(C)=N/O | inactive
CC(=O)OC/C=C(\C)CCC=C(C)C | inactive
O=c1n(CCCN2CCN(c3cccc(Cl)c3)CC2)nc2ccccn12 | 13.8 µM (active) and 9.52 µM (active)
Clc1cccc(Cl)c1NC1=NCCN1 | inactive

SMILES | Potency
N[C@@H](Cc1cc(I)c(Oc2ccc(O)c(I)c2)c(I)c1)C(=O)O | inactive
OC1CCCCC1 | inactive
CCCCCCCCC(=O)O | inactive
CC(O)CNCC(C)O (configuration not stated) | inactive
c1cnc2c(c1)ccc1cccnc12 | 3.5 µM (active) and 7.76 µM (active)
CC(C)(C)NC[C@H](O)COc1nsnc1N1CCOCC1 | inactive
CC(C)=CCC/C(C)=C/C=O | inactive
CCN(CC)CCNC(=O)c1ccc(N)cc1 | inactive
O=C(O)C1=NN(c2ccc(S(=O)(=O)O)cc2)C(=O)C1 | inactive
CCn1cc(C(=O)O)c(=O)c2cc3c(cc21)OCO3 | inactive
COc1ccc(N)c(OC)c1 | inactive
CCCCC(=O)O | inactive
O=C(c1ccccc1)c1ccc(O)c(O)c1O | inactive
O=C1C(N(CO)C(=O)NCO)N(CO)C(=O)N1CO (configuration not stated) | inactive
CC(CN1c2ccccc2Sc2ccccc21)N(C)C (configuration not stated) | 39.3 µM (active) and 43.6 µM (active) and 6.01 µM (active)
Cc1ccccc1C=O | inactive
C=C(CC(=O)O)C(=O)O | inactive
CC[N+](CC)(CC(=O)Nc1c(C)cccc1C)Cc1ccccc1 | inactive
NC(=O)c1ncn([C@@H]2O[C@H](CO)[C@@H](O)[C@H]2O)n1 | inactive
